# This is a sample that favours compounds with a hit; in the whole collection about 1.6% have one here.
# RN4220 kill = S. aureus RN4220 growth inhibition | inhibition, % (test concentration not listed) | 0.33% of 330,000 active | OD600, 16 h; in the data active = inhibition above about 85%
# BJeLR lethal = kills HRASV12-expressing BJeLR cells. BJeLR (HRASV12) viability, CellTiter-Glo ATP luminescence, 48 h. inhibition, % (no concentration beside the values). 0.17% of 300,000 active; in the data active = inhibition above about 50%
# RecA splice inh = blocks M. tuberculosis RecA intein splicing; AID 2221; inhibition, % (no concentration beside the values); 0.75% of 290,000 active; cell-free RecA intein splicing, fluorescence; P9WHJ3; in the data active = inhibition above about 30%
# Target sequence (P9WHJ3 whole entry, looked up, canonical isoform): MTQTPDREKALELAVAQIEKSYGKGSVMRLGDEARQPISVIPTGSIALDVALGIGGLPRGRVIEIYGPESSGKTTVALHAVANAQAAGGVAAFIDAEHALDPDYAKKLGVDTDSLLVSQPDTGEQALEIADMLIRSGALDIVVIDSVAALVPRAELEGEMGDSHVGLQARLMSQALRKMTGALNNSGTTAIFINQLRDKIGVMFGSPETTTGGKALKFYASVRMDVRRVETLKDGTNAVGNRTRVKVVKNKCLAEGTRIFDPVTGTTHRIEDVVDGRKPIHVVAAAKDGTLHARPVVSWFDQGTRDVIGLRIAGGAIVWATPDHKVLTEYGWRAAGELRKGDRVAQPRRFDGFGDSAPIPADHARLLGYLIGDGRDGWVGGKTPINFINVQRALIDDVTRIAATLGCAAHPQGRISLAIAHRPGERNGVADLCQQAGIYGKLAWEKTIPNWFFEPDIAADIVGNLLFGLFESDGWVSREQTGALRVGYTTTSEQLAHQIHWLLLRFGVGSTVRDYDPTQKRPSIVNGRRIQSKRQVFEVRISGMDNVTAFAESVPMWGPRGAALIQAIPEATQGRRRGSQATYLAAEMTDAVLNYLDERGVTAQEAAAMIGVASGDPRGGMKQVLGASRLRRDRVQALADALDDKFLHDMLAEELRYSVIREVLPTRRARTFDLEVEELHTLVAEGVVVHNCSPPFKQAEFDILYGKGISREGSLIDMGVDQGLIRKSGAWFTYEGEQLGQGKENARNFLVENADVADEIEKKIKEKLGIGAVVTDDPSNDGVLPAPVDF
# Mtb hypoxia rep = reduces hypoxia-regulated biosensor signal in M. tuberculosis; M. tuberculosis hypoxia-regulated fluorescent reporter, fluorescence; fluorescence inhibition, % (test concentration not listed); 0.1% of 300,000 active; in the data active = fluorescence inhibition mostly above about 23%, no sharp cut-off; inactive = mostly below about 17%
# CCHF vOTU inh-1 = blocks the CCHF virus ovarian tumor domain protease; inhibition, % at 11.5 µM; 0.55% of 370,000 active; CCHFV vOTU protease, Pep-AMC fluorescence; AID 651958
# Sa ugtP lethal = kills S. aureus RN4220 lacking UgtP; S. aureus RN4220 ugtP deletion, OD600 growth, 16 h; growth inhibition, % (no concentration beside the values); 0.54% of 330,000 active; in the data active = growth inhibition above about 68%
# CCHF vOTU inh-2 = confirmation of CCHF virus vOTU protease inhibitors; shares compounds with CCHF vOTU inh-1; Recombinant CCHFV vOTU, Pep-AMC fluorescence; inhibition, % at 11.5 µM; 17% of 1,900 active; AID 686976
# Numbers stand for hits; i = inactive; nt = no result given. Cut-off read from the data, not from the text of the source, unless noted: active = inhibition above about 30%; inactive = the rest.
SMILES,RN4220 kill,BJeLR lethal,RecA splice inh,Mtb hypoxia rep,CCHF vOTU inh-1,Sa ugtP lethal,CCHF vOTU inh-2
O=C(NCCCn1ccnc1)c1noc2c1CCc1ccccc1-2,i,i,i,i,38.7,i,i
Cc1cc(C=NNC(=O)c2cccc(N(C)C)c2)c(C)n1-c1cc(C(=O)O)cc(C(=O)O)c1,i,nt,nt,i,nt,i,nt
O=C(Cn1nc2ccccc2n1)NN=Cc1ccc(F)cc1,i,nt,nt,i,nt,i,nt
N#C/C(=C/c1ccc([N+](=O)[O-])cc1)C(N)=O,nt,i,i,nt,33.8,nt,i
Cc1cc(NS(C)(=O)=O)c(=O)n(Cc2cccc(C(F)(F)F)c2)c1,nt,nt,nt,nt,31,nt,i
O=C(N/N=C/c1cc([N+](=O)[O-])ccc1O)C1CC1,nt,i,i,nt,i,nt,nt
Cc1ccc(CSc2nc3ccccc3cc2C=O)cc1,nt,i,i,nt,i,nt,nt
CCOc1ccc(S(=O)(=O)N2CCCCC2)cc1NC(=O)c1cccnc1OCC,i,nt,nt,i,i,i,nt
CN1/C(=C\C=NO)C(C)(C)c2ccccc21,i,nt,nt,i,nt,i,nt
CC(=NNC(=O)c1ccn(C)n1)c1ccc(NC(=O)C2CCC2)cc1,i,nt,nt,i,nt,i,nt
CCOC(=O)C1C2COc3ccccc3C2N2C(=O)c3cc(F)ccc3NC(=O)[C@@]12C (some centres not stated),i,nt,nt,i,nt,i,nt
NC(=NOC(=O)c1cccc(Cl)c1)c1cccnc1,i,nt,nt,i,nt,i,nt
CC(=O)C1C(c2ccccc2)NC(=O)N(Cc2ccccc2)C1C (configuration not stated),i,nt,nt,i,nt,i,nt
CCOc1ncccc1C(=O)Nc1cc(S(=O)(=O)N2CCOCC2)ccc1OCC(F)(F)F,i,nt,nt,i,55,i,i
CC(C)(C)c1ccc(/C=N/OCC(=O)NCc2ccc(F)cc2)cc1,nt,i,i,nt,46,nt,i
Oc1cc(NCCc2cccnc2)cc2cccnc12,i,nt,nt,i,41.2,i,i
Oc1cc(Nc2cccnc2)cc2cccnc12,i,nt,nt,i,i,i,nt
Cc1nnc(N/N=C/c2cccc(C(F)(F)F)c2)n1N,nt,i,i,nt,104.9,nt,i
COC(=O)Cc1[nH]nc2c1C(c1cc(OC)c(OC)c(OC)c1)C(C#N)=C(N)O2 (configuration not stated),i,i,i,i,i,i,nt
COCC(=O)Nc1cc(C)cn(Cc2cccc(C(F)(F)F)c2)c1=O,i,i,i,i,i,i,nt
C=CC[C@@H](CC(=O)N(CCO)Cc1ccccc1)C(=O)N[C@H](COC(=O)[C@@H](CC=C)CC(=O)OC(C)(C)C)c1ccccc1,nt,nt,nt,nt,31.6,nt,i
CCOC(=O)C1(Cc2cccc(Cl)c2)CCCN(C(=O)c2ccc(COC)s2)C1 (configuration not stated),nt,i,i,nt,31.0,nt,i
Nc1cc2cccnc2cc1Cl,i,nt,nt,i,39.2,i,i
COC(=O)CC1c2ccccc2S(=O)(=O)N1C(C)C (configuration not stated),i,nt,nt,i,nt,i,nt
O=C(CCS(=O)CCC(=O)NCc1ccccc1)NCc1ccccc1,i,i,i,nt,i,i,nt
Cn1ccc2c(N3CCCC3)cc3c(c21)C1CCC3O1 (configuration not stated),nt,nt,nt,nt,38.4,nt,i
O=C(NC1CCC(=O)N(CCC(Sc2ccc(Br)cc2)c2ccccc2)CC1)OCc1ccccc1 (configuration not stated),i,nt,nt,i,nt,i,nt
CC[C@]12C(=O)N(C)CC(C3C(=O)N(C)C(=O)C31)N2C(=O)c1ccc(C(C)(C)C)cc1 (some centres not stated),i,nt,nt,i,nt,i,nt
